Measurements published in PubChem BioAssay (EPA / NIEHS).
Activity calls are given as the source filed them. The calls were made as follows: active = hit-call score of the fitted dose curve at least 0.9, where 1 is the maximum; inactive = score below 0.9.

Read-out: Human Leukocyte Antigen - DR isotype (HLADR), HLA-DRA (gene 3122)
Test: BSK_CASM3C_HLADR: BioMAP Diversity Plus: CASM3C Assay for Human Leukocyte Antigen - DR isotype (HLADR) Biomarker Activity (AID 2283043);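 also: cell-surface HLA-DR protein level quantified by ELISA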
Details: primary human coronary artery smooth muscle cells; actives raise or lower the signal

| SMILES | outcome | AC50 |
| --- | --- | --- |
| O=P(Oc1ccccc1)(Oc1ccccc1)Oc1ccccc1 | inactive | – |
| N#Cc1cc([N+](=O)[O-])ccc1N | inactive | – |
| ClC(Cl)c1ccccc1 | inactive | – |
| Cc1ccc2c(c1N)C(=O)c1ccccc1C2=O | inactive | – |
| CCNc1nc(Cl)nc(NC(C)(C)C)n1 | inactive | – |
| O=C(O)C(Cl)Cl | inactive | – |
| CCCCC(CC)COP(=O)(Oc1ccccc1)Oc1ccccc1 (centres undefined) | inactive | – |
| OCC(F)(F)OC(F)(F)C(F)(F)OC(F)(F)CO | inactive | – |
| c1cc2c3c(cccc3c1)CC2 | inactive | – |
| COP(N)(=S)OC | inactive | – |
| CCCCC(CC)COC(=O)c1c(Br)c(Br)c(Br)c(Br)c1C(=O)OCC(CC)CCCC (centres undefined) | inactive | – |
| O=C(O)C(F)(F)OC(F)(F)C(F)(F)OC(F)(F)C(=O)O | inactive | – |
| O=P1(N(CCCl)CCCl)NCCCO1 (centres undefined) | inactive | – |
| N#Cc1c(-c2ccc(Cl)cc2)[nH]c(C(F)(F)F)c1Br | – | 0.36 µM (active) |
| O=P(OCC(Br)CBr)(OCC(Br)CBr)OCC(Br)CBr (centres undefined) | inactive | – |
| C=CC(=O)OCC(CC)(COC(=O)C=C)COC(=O)C=C | – | 1.46 µM (active) |
| O=C(O)C=CC(F)(C(F)(F)F)C(F)(F)F | inactive | – |
| OCC1CO1 (centres undefined) | inactive | – |
| CC(Cl)CN(C)C (centres undefined) | inactive | – |
| CCOP(=S)(NC(C)C)Oc1ccccc1C(=O)OC(C)C (centres undefined) | inactive | – |
| CCOS(=O)(=O)OCC | inactive | – |
| CCC(C)(C)c1ccc(O)cc1 | inactive | – |
| Cc1c([N+](=O)[O-])cc2c(c1[N+](=O)[O-])C(C)(C)CC2(C)C | – | 1.74 µM (active) |
| Cc1cccc(N)c1 | inactive | – |
| c1ccc2c(c1)Nc1ccccc1S2 | inactive | – |
| CC(Cl)(Cl)C(=O)O | inactive | – |
| O=S(=O)(F)C(F)(F)C(F)(F)C(F)(F)C(F)(F)C(F)(F)C(F)(F)C(F)(F)C(F)(F)F | inactive | – |

Read-out: Macrophage colony-stimulating factor (MCSF), CSF1 (gene 1435)
Test: BSK_CASM3C_MCSF: BioMAP Diversity Plus: CASM3C Assay for Macrophage colony-stimulating factor (MCSF) Biomarker Activity (AID 2283044);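 also: M-CSF protein amount quantified by ELISA after 24 h exposure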
Details: primary human coronary artery smooth muscle cells; actives raise or lower the signal

| SMILES | outcome | AC50 |
| --- | --- | --- |
| O=P(Oc1ccccc1)(Oc1ccccc1)Oc1ccccc1 | inactive | – |
| N#Cc1cc([N+](=O)[O-])ccc1N | inactive | – |
| ClC(Cl)c1ccccc1 | inactive | – |
| CCNc1nc(Cl)nc(NC(C)(C)C)n1 | inactive | – |
| O=C(O)C(Cl)Cl | inactive | – |
| CCCCC(CC)COP(=O)(Oc1ccccc1)Oc1ccccc1 (centres undefined) | inactive | – |
| OCC(F)(F)OC(F)(F)C(F)(F)OC(F)(F)CO | inactive | – |
| c1cc2c3c(cccc3c1)CC2 | inactive | – |
| COP(N)(=S)OC | inactive | – |
| CCCCC(CC)COC(=O)c1c(Br)c(Br)c(Br)c(Br)c1C(=O)OCC(CC)CCCC (centres undefined) | inactive | – |
| O=C(O)C(F)(F)OC(F)(F)C(F)(F)OC(F)(F)C(=O)O | inactive | – |
| O=P1(N(CCCl)CCCl)NCCCO1 (centres undefined) | inactive | – |
| N#Cc1c(-c2ccc(Cl)cc2)[nH]c(C(F)(F)F)c1Br | – | 20 µM (active) |
| O=P(OCC(Br)CBr)(OCC(Br)CBr)OCC(Br)CBr (centres undefined) | inactive | – |
| C=CC(=O)OCC(CC)(COC(=O)C=C)COC(=O)C=C | – | 1.98 µM (active) |
| O=C(O)C=CC(F)(C(F)(F)F)C(F)(F)F | inactive | – |
| OCC1CO1 (centres undefined) | inactive | – |
| CC(Cl)CN(C)C (centres undefined) | inactive | – |
| CCOP(=S)(NC(C)C)Oc1ccccc1C(=O)OC(C)C (centres undefined) | inactive | – |
| CCOS(=O)(=O)OCC | inactive | – |
| CCC(C)(C)c1ccc(O)cc1 | inactive | – |
| Cc1c([N+](=O)[O-])cc2c(c1[N+](=O)[O-])C(C)(C)CC2(C)C | – | 0.378 µM (active) |
| CCCN(CCC)c1c([N+](=O)[O-])cc(C(C)C)cc1[N+](=O)[O-] | inactive | – |
| Cc1cccc(N)c1 | inactive | – |
| c1ccc2c(c1)Nc1ccccc1S2 | inactive | – |
| CC(Cl)(Cl)C(=O)O | inactive | – |
| O=S(=O)(F)C(F)(F)C(F)(F)C(F)(F)C(F)(F)C(F)(F)C(F)(F)C(F)(F)C(F)(F)F | inactive | – |
